Inconclusive results are not listed. Calls of active or inactive are those of the source.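 The calls were made as follows: active = compounds whose potency, the dose giving half inhibition, is below 20 µM; inconclusive = compounds meeting neither the active nor the inactive rule; inactive = potency over 20 µM or below 50% inhibition when unfitted.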
These molecules were tested against Integrin alpha-IIb (Homo sapiens) (UniProt P08514) (assay: Platelet Adhesion Secondary Assay for Inhibitors of Platelet Integrin alphallb-beta3). Details: human platelet adhesion to fibrinogen, calcein fluorescence; at 30 µM, stronger effect = higher value unless noted.
Text: NIH Molecular Libraries Probe Production Network [MLPCN] NIH Chemical Genomics Center [NCGC] MLPCN Grant: 1 R03 MH083257-01 Assay Provider: Barry Coller, Rockefeller University NCGC Assay Overview: The alphaIIbbeta3 receptor plays a vital role in hemostasis and thrombosis, where receptor deficiency causes the hemorrhagic disorder, Glanzmann thrombasthenia, and uncontrolled receptor activation causes thrombosis and blood vessel occlusion. Small molecule inhibitors of alphaIIbbeta3, tirofiban and eptifibatide, have undesirable side effects thought to arise from conformational changes in alphaIIbbeta3. These changes transiently activate the receptor to cause spontaneous platelet aggregation and thrombus formation. […] This secondary assay measures the binding of human plates to fibrinogen, an extracellular matrix protein (Blue et al., 2008). Platelets were loaded with a fluorescent dye, calcein, and added to fibrinogen-coated plates. Following incubation, unbound platelets were removed by washing and bound platelets were detected by measuring fluorescence intensity. Inhibitors of alphaIIbbeta3 block platelet binding to fibrinogen and result in a decrease in fluorescence intensity.
NCGC Assay Protocol Summary: Human fibrinogen (50 ug/mL) in Tris/saline (100 mM NaCl, 50 mM Tris/HCl, pH 7.4; American Diagnostica, Stamford, CT) was added to black, clear-bottom, untreated polystyrene, nonsterile 384-well microtiter plate wells (Corning no. 3711; Acton, MA) using a peristaltic microplate dispenser (WellMate; Matrix, Hudson, NH). After incubating at 22 C for 1 hour, plates were washed 4 times with Tris/saline using an automated plate washer (ELX405; Bio-Tek, Winooski, VT), and wells were then blocked with HBMT (138 mM NaCl, 12 mM NaHCO3, 10 mM HEPES, 2.7 mM KCl, 0.4 mM NaH2PO4, 0.1% glucose, 0.35% BSA, pH 7.4) for at least 1 hour. After 2 additional washes, 15 uL HBMT was allowed to remain in each well. Compounds were added to the wells with a liquid handling robot (MiniTrak V; PerkinElmer, Wellesley, MA) using a pin tool (VP Scientific, San Diego, CA) that added 0.1 uL compound in DMSO. Fifteen microliters 5E11/L calcein-labeled platelets were then added (2.5E11/L final concentration). After 1 hour of adhesion, wells were washed 4 times with HBMT-CaCl2/MgCl2 and the plates were read by an Envision (Perkin Elmer) to detect calcein fluorescence (490 nm excitation and 515 nm emission). Positive controls consisted of wells containing platelets without compounds. Negative controls were wells containing platelets and known inhibitors of alphaIIbbeta3, including mAbs 7E3 and 10E5, and EDTA. Reference Blue R, Murcia M, Karan C, Jirouskova M, and Coller BS. Application of high-throughput screening to identify a novel alphaIIb-specific small- molecule inhibitor of alphaIIbbeta3-mediated platelet interaction with fibrinogen. Blood. 2008, 111(3):1248-56

Integrin alpha-IIb (Homo sapiens), sequence (P08514 whole entry, looked up): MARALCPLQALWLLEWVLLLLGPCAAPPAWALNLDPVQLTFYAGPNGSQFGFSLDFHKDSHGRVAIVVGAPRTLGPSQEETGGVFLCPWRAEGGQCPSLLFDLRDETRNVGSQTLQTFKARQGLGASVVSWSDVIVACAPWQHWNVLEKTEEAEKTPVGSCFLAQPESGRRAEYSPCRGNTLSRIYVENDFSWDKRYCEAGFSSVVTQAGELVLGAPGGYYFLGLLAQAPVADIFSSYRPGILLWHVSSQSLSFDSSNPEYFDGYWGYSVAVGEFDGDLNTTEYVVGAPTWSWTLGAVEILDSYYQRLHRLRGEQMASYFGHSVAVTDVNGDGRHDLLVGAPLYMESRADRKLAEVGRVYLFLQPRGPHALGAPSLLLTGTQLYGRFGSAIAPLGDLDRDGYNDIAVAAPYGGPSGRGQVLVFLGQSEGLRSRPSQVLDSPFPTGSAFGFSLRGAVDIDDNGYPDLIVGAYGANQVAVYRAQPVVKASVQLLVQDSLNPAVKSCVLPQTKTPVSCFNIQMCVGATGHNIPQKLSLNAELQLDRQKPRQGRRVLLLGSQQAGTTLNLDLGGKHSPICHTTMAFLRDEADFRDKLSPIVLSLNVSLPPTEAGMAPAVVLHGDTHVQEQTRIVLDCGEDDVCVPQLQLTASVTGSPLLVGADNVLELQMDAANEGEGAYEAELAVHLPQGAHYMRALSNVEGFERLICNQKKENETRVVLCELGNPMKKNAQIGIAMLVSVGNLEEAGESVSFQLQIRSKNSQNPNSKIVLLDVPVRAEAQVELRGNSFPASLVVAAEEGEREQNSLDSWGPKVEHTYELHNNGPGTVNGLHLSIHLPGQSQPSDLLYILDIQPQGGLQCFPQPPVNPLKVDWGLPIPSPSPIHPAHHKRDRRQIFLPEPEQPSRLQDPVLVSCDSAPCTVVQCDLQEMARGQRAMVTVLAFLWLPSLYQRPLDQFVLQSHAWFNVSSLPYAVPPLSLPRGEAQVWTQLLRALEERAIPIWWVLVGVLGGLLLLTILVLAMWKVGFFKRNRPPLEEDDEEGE

Row | Structure (SMILES) | inhibition | outcome
1 | Cc1nn2c(=O)cc(N3CCNCC3)nc2s1 | 20% (inactive) | –
2 | CCc1nn2c(=O)cc(N3CCNCC3)nc2s1 | 35% (inactive) | –
3 | CCc1nn2c(=O)c(F)c(N3CCNCC3)nc2s1 | 41% [inhibition, at 100 µM, stronger effect = higher value] | inactive
4 | CCc1nn2c(=O)c(C)c(N3CCNCC3)nc2s1 | 55% [inhibition, at 100 µM, stronger effect = higher value] | inactive
5 | CCc1nn2c(=O)cc(N3CCN(C)CC3)nc2s1 | 23% (inactive) | –

— PubChem BioAssay AID2634 (National Center for Advancing Translational Sciences (NCATS), 2010)
